Results: ChEMBL document CHEMBL4513216, “Probing the Open Global Health Chemical Diversity Library for Multistage-Active Starting Points for Next-Generation Antimalarials” (ACS Infect Dis, 2020)
Out of some 69,000 compounds screened, about 8,600 (12%) showed an effect of 50% or more. The full list was thinned out, with strong results kept by preference.

System: Plasmodium berghei
Assay: Screen against P. berghei liver stage (PbLuc), transformed with Luciferase, at 10uM
Format: functional, HepG2
Details: tested at 10 uM

| Structure (SMILES) | INHIBITION [%] |
| --- | --- |
| O=C(Cc1ccccc1F)NCCN1CCOCC1 | 68.4 |
| Cc1cccc(CN2C[C@@H]3CN(C(=O)c4ccco4)C[C@@H]3C2=O)n1 | 23.5 |
| O=C(c1ccc[nH]1)N1CCCn2c(nnc2Cn2cccn2)C1 | -17.2 |
| Cc1cccc(COC[C@@]23CCC[C@@H]2CN(S(=O)(=O)N(C)C)C3)n1 | 52.6 |
| COCCn1cc(NC(=O)NC(C)CCc2ccccc2)ccc1=O (stereo not given) | 28.7 |
| CC(C)Oc1ccc(CNC(=O)CC(F)(F)F)cc1F | -4.69 |
| O=C(CCNCc1cc(O)c2cc(F)ccc2n1)N1CCCC1 | 30.4 |
| CCN(Cc1ccc(OC)c(F)c1)Cc1nc2c(cnn2C)c(=O)[nH]1 | 11.6 |
| COCC1c2c(cnn2C)CCN1Cc1cccc(C)c1 (stereo not given) | 26.3 |
| CCOc1ccccc1CC(=O)N1C[C@@H](C(=O)O)[C@H](c2ccncc2)C1 | -5.32 |
| CN(C)c1ncccc1CN1CCOC(C(=O)Nc2ccccc2)C1 (stereo not given) | 37.6 |
| CCC(NS(=O)(=O)c1ccc(C(=O)NC2CC2)cc1)c1cnn(C)c1 (stereo not given) | -10.1 |
| CC(=O)N1CCC(c2cncc(Cl)n2)CC1 | 1.62 |
| N#Cc1ccc(N2CCCC3(CCN(c4cccnc4)CC3)C2)cc1 | 85.6 |
| Cc1cc(CC(C)NC(=O)COc2ccc(F)cc2F)[nH]n1 (stereo not given) | 40.6 |
| Cc1nnc(SCC(=O)NCc2ccc3c(c2)CCC(=O)N3)n1C | 58.2 |
| CC(C)N(C)CC(=O)NCC(Cc1ccc(F)cc1)C(N)=O (stereo not given) | -16 |
| CC(C)N(Cc1ccccn1)C(=O)CCC(=O)c1ccccc1 | 34.1 |
| Cc1ccc(C2(CN3CCN(Cc4cncn4C)CC3)CC2)cc1 | -32.7 |
| CC(C)NC(=O)[C@H]1C[C@H]2OCC[C@H]2N(Cc2ccc3ccccc3n2)C1 | 61.4 |
| O=C(NCc1cccnc1)c1nc2c(s1)CCCN2c1ncccn1 | 26.3 |
| Cc1ccc(CN2C[C@H]3CN(Cc4ccccc4Cl)CCN3C2=O)cc1 | -45.5 |
| O=C(NCCCN1CCOCC1)c1ccn(COc2ccc(Br)cc2)n1 | 47.4 |
| Cc1ccc(N2CCC3(CCN(C(=O)c4ccccn4)CC3)CC2)nn1 | 0.72 |

| Structure (SMILES) | INHIBITION [%] |
| --- | --- |
| CCN(c1ccc(C(=O)NCCCN2CCCCC2)cc1)S(=O)(=O)CC | 21.7 |
| Cn1ccnc1CN1CCC2(CC1)Cc1ccccc1CNC2=O | 23.6 |
| CCc1ccc(-c2ncc3c(n2)N(C)CCN(CCN(C)C)C3=O)cc1 | 79.7 |
| Cc1csc(CN2CCC3(CC2)COC(COc2ccccn2)C3)n1 (stereo not given) | 47.5 |
| CC(C)N1CCCn2nc(C(=O)NCCc3c[nH]cn3)cc2C1 | 18.2 |
| Cc1ccc(NC(=O)Cn2cc(I)cn2)cc1 | 23.2 |
| COc1ccccc1CCN1CCCC(CN(C)Cc2c[nH]c(C)n2)C1 (stereo not given) | 85.7 |
| O=c1ccc2c(n1Cc1cccnc1)CCC(NCc1cccnc1)C2 (stereo not given) | -2.03 |
| CC(C)(C)n1ncc(C(=O)NCCCC(N)=O)c1C(F)(F)F | 26.9 |
| Cc1cnc(CN(C)Cc2cc3c(cc2OC(F)F)OCO3)o1 | 60 |
| CCc1c(C(=O)N2CCN(C)[C@@H]3CS(=O)(=O)C[C@@H]32)[nH]c2ccccc12 | 60.1 |
| Cc1nc2c(C)cccc2cc1C(=O)N1CCC2(CCN(C)CC2)C1 | -17.7 |
| COCC(C)(C)NC(=O)CC(c1ccccc1)C(F)(F)F (stereo not given) | 29.4 |
| Cc1ccc(C(=O)N2CC(Oc3ccccc3C)C2)s1 | 18.4 |
| Cc1nn(C)c2cn(C(C)C(=O)NCc3cccnc3)nc12 (stereo not given) | -2.37 |
| Cc1cnn(CC2CCCN2C(=O)c2c(F)cccc2Cl)c1 (stereo not given) | -59.4 |
| CCN(Cc1ccc(F)cc1Cl)C1CCS(=O)(=O)C1 (stereo not given) | 21.6 |
| Cc1n[nH]c(C)c1-c1nccnc1CC1CCNC1 (stereo not given) | 25 |
| Cc1cc(=O)c2ccccc2n1CC1CCNC1 (stereo not given) | 12.8 |
| CCOC(=O)N1CCN(C(=O)c2cc(OCC)c3ccoc3c2)CC1 | 58.2 |
| Cc1nccn1C1CCCN(C(=O)COC2CCCC2)C1 (stereo not given) | 39.735 |
| COc1ccc(-n2nc(C(C)=O)c(C(C)=O)c2C)cc1Cl | -7.27 |
| CC(C)c1cc(O)nc(C2CCCN2C(=O)C2CC2)n1 (stereo not given) | -9.32 |
| c1cnc(OCc2nnc3n2CCN(CC2CCOCC2)C3)nc1 | 6.66 |

| Structure (SMILES) | INHIBITION [%] |
| --- | --- |
| Cc1cc(-c2nn(C)c(Cl)c2CN2CCOCC(O)C2)no1 (stereo not given) | 41.8 |
| COCCCNC(=O)c1cc(C(C)C)nc(N2CCCC2)n1 | -23.8 |
| Cn1ncc2c1NC(=O)CC2c1cc(Cl)ccc1F (stereo not given) | 8.49 |
| Cc1cc(C)c2[nH]c(C(=O)NCCN3CCNC3=O)c(C)c2c1 | -16.3 |
| c1cc(CN2CCO[C@H]3[C@H](OCCN4CCCC4)CC[C@@H]32)ccn1 | 38.2 |
| COCCNC(=O)c1cc2c(c3ccccc3n2C)n1C(=O)N(C)C | 36.9 |
| CC(=O)N1CCN(Cc2ccsc2)CC2(CC(=O)N(C)C2)C1 (stereo not given) | 16.1 |
| Cn1cc(C2CCCN2C(=O)CCCOc2ccc(F)cc2)cn1 (stereo not given) | 0.914 |
| CC(C)OCc1ncn2c1CN(Cc1ccoc1)CCC2 | 59 |
| Cc1ccccc1OCCN1CCCC(c2cc(C(N)=O)[nH]n2)C1 (stereo not given) | 23.5 |
| CCOc1ccc(C2SCC(=O)Nc3c2c(=O)[nH]n3C(CC)CC)cc1 (stereo not given) | -19.7 |
| CCCOc1ccccc1CN[C@@H]1CCC[C@H]1Cc1cc(C)no1 | 54.5 |
| CN(C)c1ncccc1CNC(=O)NCCN(C)C1CCCC1 | 28.8 |
| CCCn1cc(Cl)c(C(=O)N2C[C@@H](O)[C@H](NC(C)=O)C2)n1 | 0.65 |
| O=C(NC1CCCC1)c1nc(COc2ccc3c(c2)OCO3)no1 | 62.9 |
| O=C(NCc1nc(C2CC2)no1)N1CCOC(c2ccccc2F)C1 (stereo not given) | 35 |
| CCOCC(=O)NS(=O)(=O)c1ccc(F)cc1C(F)(F)F | 0.0944 |
| O=c1cc(CSc2nnc[nH]2)nc2sc3c(n12)CCCC3 | 16.5 |
| Cc1cnc(N2CCC(OCCN3CCCCC3)C2)nc1C (stereo not given) | 54.5 |
| COCc1nc(N2CC[C@H](N(C)C)C2)c2cnn(C)c2n1 | -15.8 |
| Cc1cnn(CC2CCCN2C(=O)CCc2c(C)nn(C)c2C)c1 (stereo not given) | 0.825 |
| COc1cc(N2CCOC(c3ccc(F)cc3)C2)ncn1 (stereo not given) | 55.2 |
